Bioassay records (PubChem)
In the library only some 5.2% were active in any assay of this set; here they are far more common.
mIDH1 inhibitor – blocks human mutant IDH1 R132H enzyme. O75874. IDH1-R132H enzyme, NADPH consumption, diaphorase/resazurin fluorescence. Potency, µM (top dose mostly 76.6 µM), for the others: top-dose activity change, negative = inhibition, most hits filed as inhibitors. 390,000 compounds, 0.093% hits. AID 602179; note: nearly all actives have a fitted effect of over 65% in size
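IDH1-R132H (0.5 ug/mL) preincubated 30 min with compound, then NADPH (0.016 mM) and alpha-KG (2 mM) added; 80 min at RT, pH 7.5. Remaining NADPH coupled via diaphorase/resazurin to fluorescence (540/590 nm); concentration-response curves normalized to no-enzyme control.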
Sfp inh – Sfp phosphopantetheinyl transferase inhibition | Potency, µM, without a hit: largest response in the series, negative = inhibition, actives largely listed as inhibitors | Biochemical Sfp PPTase activity, qHTS | AID 1490 | 310,000 compounds, 3.5% hits;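 note: the enzyme is Sfp with the accession as filed and its product quenches rhodamine fluorescence; 0% = enzyme reaction without inhibitor and -100% = no enzyme wells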
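Reaction rates are the 30-min fluorescence difference (ex 525, em 598 nm) in wells containing 15 nM Sfp, 5 uM rhodamine-CoA and 12.5 uM BHQ-2-YbbR at pH 7.6 with 10 mM MgCl2.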
TrxR1 substrate – rat thioredoxin reductase 1 substrate activity; AID 588456; 390,000 compounds, 0.01% hits; Potency, µM (titrated, usually from 114 µM), for the others: at the top dose activity change, negative = substrate turnover; O89049; purified TrxR1 substrate turnover, NADPH consumption readout; note: nearly all actives have a fitted effect of over 50% in size
Target sequence (O89049 whole entry, looked up): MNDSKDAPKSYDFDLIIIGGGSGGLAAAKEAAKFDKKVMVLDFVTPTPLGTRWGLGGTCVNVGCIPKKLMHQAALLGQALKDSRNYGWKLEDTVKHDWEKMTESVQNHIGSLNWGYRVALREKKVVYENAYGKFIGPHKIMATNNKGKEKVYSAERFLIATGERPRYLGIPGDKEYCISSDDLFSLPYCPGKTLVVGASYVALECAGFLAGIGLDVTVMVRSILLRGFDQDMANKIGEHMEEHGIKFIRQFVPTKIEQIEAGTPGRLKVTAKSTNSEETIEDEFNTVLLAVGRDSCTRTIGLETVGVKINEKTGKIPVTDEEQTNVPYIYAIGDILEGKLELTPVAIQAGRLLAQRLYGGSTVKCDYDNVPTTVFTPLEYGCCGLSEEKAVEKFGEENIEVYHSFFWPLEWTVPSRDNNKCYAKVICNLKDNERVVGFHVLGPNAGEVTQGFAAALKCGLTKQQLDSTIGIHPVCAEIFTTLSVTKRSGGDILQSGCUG
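Rat TrxR1, dispensed at 90 nM, was prereduced with 400 uM NADPH (final) for 5 min at ~22 deg C, then incubated with compound 15 min before 400 uM selenite. A first-read NADPH fluorescence drop versus no-compound background flagged substrates.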
PLK1 PBD block – blocks phosphopeptide binding to human PLK1 polo-box domain | P53350 | Plk1 PBD binding of FITC phosphopeptide, fluorescence polarization | Potency, µM, for the others: max response, negative = inhibition, most hits filed as inhibitors | 360,000 compounds, 2.8% hits | AID 720504; note: series mostly up to about 57 µM; nearly all actives have a fitted effect of over 65% in size
VDR inh – inhibitors of human vitamin D receptor; P11473; VDR-SRC2-3 peptide fluorescence polarization, 2 h; Potency, µM, for the others: max response, negative = inhibition, most hits filed as inhibitors; 400,000 compounds, 0.93% hits; AID 504847
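Fluorescence polarization assay measuring small-molecule disruption of VDR binding to the coregulator peptide SRC2-3. Compounds were pin-transferred (23 nl) into the reagent mix and incubated 2 h at room temperature before reading.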
TrxR1 inh – blocks rat thioredoxin reductase 1. Potency, µM (series often up to 114 µM), inactives show at the top dose activity change, negative = inhibition, actives largely listed as inhibitors. 390,000 compounds, 1% hits. recombinant rTrxR1, NADPH fluorescence consumption, selenite substrate; note: nearly all actives have a fitted effect of over 65% in size
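Rat TrxR1 (90 nM in the dispensed reagent) was pre-reduced with 400 uM NADPH for 5 min at room temperature, then incubated with compound for 15 min. After 400 uM selenite was added, NADPH fluorescence (Ex 340/Em 450 nm) was followed for 8 min.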
Numbers without * were called inactive; ? = inconclusive; nt = no result given; [ ] = remark or other dose. Calls come from the whole dose curve; as a rule, active = well fitted curve in the direction sought with a large enough effect; inconclusive = small, poorly fitted or top-dose-only effect, or another doubt; inactive = no such curve, though single readings can be large; an effect the other way counts as inactive or inconclusive. Unless noted, % is set by controls: 0 for no effect and ±100 for the full control effect; potency is the fitted concentration of half-maximal effect.

SMILES | mIDH1 inhibitor | Sfp inh | TrxR1 substrate | PLK1 PBD block | VDR inh | TrxR1 inh
CN(Cc1ccco1)c1nc(-c2ccoc2)nc2ccccc12 | nt | ? | nt | nt | 45µM* | nt
O=C(NCCCN1CCCCC1)C1CCN(c2ncnc3c2nc2n3CCCCC2)CC1 | 0% | 12% | -2% | 27µM* | ? | 0%
COc1ccc(C(NC(=O)/C=C/c2ccco2)c2ccc(OC)c(OC)c2)cc1OC | -4% | 20µM* | -8% | -12% | -21% | 4.5µM*
S=c1[nH]nc(C2CCCCC2)n1/N=C/c1ccccc1Cl | -11% | 63µM* | 12%[57.1 µM] | 13µM* | -4% | 10%[57.1 µM]
CCCS(=O)(=O)Nc1ccc(N2CCCCC2)c(S(=O)(=O)Nc2ccccc2OC)c1 | 2% | nt | -7% | 24µM* | -21% | -11%
COc1ccc(N2C(=O)c3ccccc3S2(=O)=O)cc1 | -3% | 3% | 0% | -15% | -11% | 18%
CCN(CC)C(=O)c1sc2nc(-c3cccs3)cc(-c3ccc(Cl)cc3)c2c1N | 2% | 79µM* | -4% | ? | ? | -21%
Cc1ccc(C(=O)Nc2ccc3c(c2)OCO3)o1 | 5% | 8% | -4% | 12µM* | -5% | -9%
C/C=C/Cn1c(SCc2ccc(Cl)cc2)nc2c1c(=O)[nH]c(=O)n2C | 2% | 1% | 9%[57.1 µM] | ? | ? | 33%[57.1 µM]
CC1=C(C(=O)Nc2ccccc2)C(c2ccccc2[N+](=O)[O-])NC(=O)N1 (stereo not drawn) | -3% | 20µM* | -1% | -10% | 1% | 3%
CCCCn1c(N)c(Br)c(=O)[nH]c1=O | -7% | 16% | 5% | -9% | -13% | 28%
CC(NC(=O)C1CCN(C(=O)[C@@H]2Cc3ccccc3CN2)CC1)c1ccccc1 (stereo partly drawn) | 0% | 3% | 4%[57.1 µM] | ? | -24% | 10%[57.1 µM]
CCN(CC)c1ccc(NC(=O)CSc2nnc3nc(C)cc(C)n23)cc1 | 4% | ? | 4%[57.1 µM] | 17µM* | -10% | -2%[57.1 µM]
COc1ccccc1NC(=O)C1=C(C)NC(SCC(=O)c2ccc(C)cc2)=C(C#N)C1c1ccco1 (stereo not drawn) | nt | 45µM* | nt | nt | nt | nt
COc1ccc(OCC(=O)c2c(O)c3ccccc3oc2=O)cc1 | 1% | 20µM* | 0% | -23% | 7% | ?
COc1ccccc1-n1c(SCC(=O)NCc2ccc3c(c2)OCO3)nc2cc([N+](=O)[O-])ccc21 | -4% | -84% | 6%[57.1 µM] | ? | ? | -3%[57.1 µM]
NC(=S)N/N=C/c1ccc(-c2ccc(Cl)c(Cl)c2)o1 | -1% | 45µM* | -6% | -14% | -14% | -29%
CC(C)(C)c1ccc(C(=O)C[n+]2ccc(Cl)c3ccc(Cl)cc32)cc1 | nt | nt | 8% | nt | nt | 6%
CCOC(=O)c1c(NC(=O)CSc2nc(-c3ccc(OC)cc3)cc(C(F)(F)F)n2)sc(C)c1C | 4% | nt | -1% | nt | 79µM* | 3%
CCOC(=O)c1cccc(NS(=O)(=O)c2ccc(-c3coc(C)n3)cc2)c1 | 10% | nt | 1%[57.1 µM] | nt | 15% | 12%[57.1 µM]
COc1ccccc1Cc1c(-c2cccc(Br)c2)nc2c(C)cc(Br)cn12 | nt | nt | nt | -10% | nt | nt
COc1ccccc1NC(=O)CSc1nnc(CC(=O)Nc2ccccc2F)n1C | 12% | 10% | 1% | 2% | 5% | 4%
O=C(CSc1ccc2ccccc2c1)N1CCN(c2ccc(O)cc2)CC1 | 5% | 50µM* | 2% | -7% | -8% | 16%
COc1ccc(C/C(C)=N/Nc2nc(C)cc(=O)[nH]2)cc1 | -4% | 50µM* | 7% | -6% | -14% | 22%
CCc1ccc(-c2nc(CS(=O)CC(=O)NCCc3ccc(Cl)cc3)c(C)o2)cc1 (stereo not drawn) | -1% | nt | 1%[57.1 µM] | nt | 5% | 0%[57.1 µM]
CCc1nnc(NC(=O)CCC(=O)NC2CCCCCC2)s1 | -7% | 11% | 0% | -4% | -7% | 22%
O=C(Nc1nnc(Cc2ccc([N+](=O)[O-])cc2)s1)c1ccc2c(c1)OCO2 | 9% | 20% | -5% | 1% | 15% | 0%
